Laboratory results: PubChem BioAssay (NCI)
The panel holds about 79,000 compounds, 15% with a hit somewhere; the sample as a whole holds those more often. Calls of active or inactive are those of the source. Cut-off read from the data, not from the text of the source: active = growth inhibition above about 70%; inactive = the rest.

What was measured:
[1] = NCI Yeast Anticancer Drug Screen. Data for the rad50 strain (AID 155);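 note: 0% = growth of vehicle-only cultures of the same strain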; conditions: S. cerevisiae rad50 strain growth inhibition, active compounds read high
Summary of the method: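 Compounds were tested on a yeast strain with an engineered DNA damage repair alteration; the reported value is growth inhibition normalised to vehicle treatment.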

[2] = NCI Yeast Anticancer Drug Screen. Data for the mec2-1 strain (AID 157); conditions: S. cerevisiae mec2-1 strain, active compounds read high
Summary of the method: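 Yeast mec2-1 mutant treated with compound. Readout: growth inhibition vs vehicle controls.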

[3] = NCI Yeast Anticancer Drug Screen. Data for the sgs1 mgt1 strain (AID 161);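 note: 0% = growth of cultures given vehicle only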; conditions: S. cerevisiae sgs1 mgt1 strain, active compounds read high
Summary of the method: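 Inhibition of yeast growth, normalised to vehicle-treated controls, is reported for a strain bearing genetic alterations in DNA damage repair.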

[4] = NCI Yeast Anticancer Drug Screen. Data for the cln2 rad14 strain (AID 165);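 note: 0% = growth equal to vehicle treated cultures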; conditions: S. cerevisiae cln2 rad14 strain, active compounds read high
Summary of the method: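 cln2 rad14 yeast strain; compound exposure; growth inhibition read vs vehicle controls.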

[5] = NCI Yeast Anticancer Drug Screen. Data for the bub3 strain (AID 167); conditions: S. cerevisiae bub3 mutant strain, active compounds read high
Summary of the method: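 Growth of a checkpoint-deficient yeast mutant is measured after compound exposure. Values represent inhibition relative to vehicle.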

[6] = NCI Yeast Anticancer Drug Screen. Data for the mlh1 rad18 strain (AID 175); conditions: S. cerevisiae mlh1 rad18 strain growth inhibition, active compounds read high
Summary of the method: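 Yeast w/ defined DNA-repair lesions; compound exposure; growth vs vehicle controls → % inhibition.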

[7] = at 5.0 µM (retest, dose inferred, filed as 0.5)
[8] = at 50.0 µM (retest, dose inferred, filed as 5.0)

Measured: growth inhibition

CC[n+]1ccc(Nc2ccc(NC(=O)c3ccc(C(=O)Nc4ccc(Nc5cc[n+](CC)c(N)n5)cc4)cc3)cc2)nc1N
active: [1]; [8] 98% | [1]; at 50.0 µM 98.2% | [2]; [8] 99% | [2]; at 50.0 µM 98.9% | [3]; [8] 99% | [3]; at 50.0 µM 99% | [4]; [8] 98% | [4]; at 50.0 µM 97.3% | [5]; [8] 96% | [5]; at 50.0 µM 98% | [6]; [8] 99% | [6]; at 50.0 µM 98.3%
inactive: [1]; [7] 24% | [2]; [7] 30% | [3]; [7] 26% | [4]; [7] -3% | [5]; [7] 28% | [6]; [7] 50%

CCOC(=O)C(NNc1ccccc1)C(c1ccccc1)[P+](c1ccccc1)(c1ccccc1)c1ccccc1 (stereo unspecified)
active: [1]; [7] 78% | [1]; [8] 99% | [1]; at 50.0 µM 99.5% | [2]; [7] 94% | [2]; [8] 99% | [2]; at 50.0 µM 99.7% | [3]; [7] 85% | [3]; [8] 99% | [3]; at 50.0 µM 99.7% | [4]; [8] 99% | [4]; at 50.0 µM 99.5% | [5]; [7] 91% | [5]; [8] 99% | [5]; at 50.0 µM 99.4% | [6]; [7] 95% | [6]; [8] 99% | [6]; at 50.0 µM 99.7%
inactive: [4]; [7] 59%

O=[N+]([O-])c1ccc(Sc2ccc([N+](=O)[O-])o2)cc1
inactive: [1]; at 50.0 µM 13.9% | [2]; at 50.0 µM 16.5% | [3]; at 50.0 µM 52.1% | [4]; at 50.0 µM -9.05% | [5]; at 50.0 µM 60.7% | [6]; at 50.0 µM 59.8%
active: [1]; [7] 95% | [1]; [8] 99% | [2]; [7] 94% | [2]; [8] 100% | [3]; [7] 95% | [3]; [8] 100% | [4]; [7] 89% | [4]; [8] 99% | [5]; [7] 98% | [5]; [8] 99% | [6]; [7] 97% | [6]; [8] 99%

Cc1ccc2c(c1)C1C(CC2)C2C(=O)OC(=O)C2C2CCc3ccc(C)cc3C21 (stereo unspecified)
inactive: [1]; [7] 35% | [1]; at 50.0 µM 35.4% | [2]; [7] 21% | [2]; at 50.0 µM 14.3% | [3]; [7] 6% | [3]; at 50.0 µM 1.35% | [4]; [7] 20% | [4]; at 50.0 µM 0.4% | [5]; [7] 19% | [5]; at 50.0 µM 10.3% | [6]; [7] 29% | [6]; at 50.0 µM 38.4%
active: [1]; [8] 97% | [2]; [8] 98% | [3]; [8] 99% | [4]; [8] 90% | [5]; [8] 97% | [6]; [8] 98%

CCN(CC)C(=S)n1c(=S)nc(N(CC)CC)sc1=S
inactive: [1]; [7] 57% | [2]; [7] 42% | [3]; [7] 63% | [4]; [7] 39% | [5]; [7] 54%
active: [1]; [8] 97% | [1]; at 50.0 µM 89.3% | [2]; [8] 98% | [2]; at 50.0 µM 92.2% | [3]; [8] 99% | [3]; at 50.0 µM 92.5% | [4]; [8] 86% | [4]; at 50.0 µM 88.9% | [5]; [8] 83% | [5]; at 50.0 µM 91.2% | [6]; [7] 75% | [6]; [8] 98% | [6]; at 50.0 µM 89.8%

C/C(=C\c1ccccc1Cl)c1ccccn1
inactive: [1]; [7] 2% | [1]; [8] 67% | [2]; [7] 2% | [2]; [8] 49% | [3]; [7] 6% | [4]; [7] -7% | [4]; [8] 7% | [4]; at 50.0 µM -44.5% | [5]; [7] 33% | [6]; [7] 10% | [6]; [8] 27%
active: [1]; at 50.0 µM 86.2% | [2]; at 50.0 µM 89.6% | [3]; [8] 71% | [3]; at 50.0 µM 80.7% | [5]; [8] 98% | [5]; at 50.0 µM 96.8% | [6]; at 50.0 µM 83%

O=C(CCCl)Nc1ccc(CCC(=O)c2ccccc2NC(=O)CCCl)cc1
active: [3]; at 50.0 µM 81.8%
inactive: [1]; [7] -10% | [1]; [8] 23% | [1]; at 50.0 µM 69.2% | [2]; [7] -9% | [2]; [8] -4% | [2]; at 50.0 µM 64.4% | [3]; [7] -7% | [3]; [8] 59% | [4]; [7] -24% | [4]; [8] -22% | [4]; at 50.0 µM 27.9% | [5]; [7] -8% | [5]; [8] 19% | [5]; at 50.0 µM 10.8% | [6]; [7] -11% | [6]; [8] -6% | [6]; at 50.0 µM 54.3%
